Source: PubChem BioAssay (Tox21)
A number with no mark means an inactive call. Inconclusive results are not listed. Entries that show only a call come without a potency. Calls of active or inactive are those of the source. Unless noted, the call rests on the fitted dose curve.

Experiments:
[1] = target: Thyrotropin receptor (Homo sapiens) (UniProt P16473); experiment: qHTS assay to identify small molecule agonists of the thyroid stimulating hormone receptor (TSHR) signaling pathway (AID 1224843); further: nearly all actives have a fitted effect of over 45% in size
Procedure, shortened: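 Screening of the Tox21 10K collection used HEK293 cells engineered with TSHR at 800 cells per well. After a 30-min room-temperature compound exposure, HTRF cAMP reagents were added and fluorescence recorded 1 h later.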

[2] = qHTS assay to identify small molecule agonists of the hypoxia (HIF-1) signaling pathway - cell viability counter screen (AID 1224844); further: nearly all actives have a fitted effect of over 50% in size
Procedure, shortened: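 Cells (HRE-bla ME-180, 2,000 per well) sat 5 hrs at 37C, got compound for 17 hrs, were read for CCF4-AM FRET, and were finally lysed with CellTiter-Glo for a 30 min room-temperature luminescence read.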

[3] = qHTS assay to identify small molecule agonists of H2AX (AID 1224845; active means well fitted activation curve with a large enough effect in the signal ratio in the repeat runs, not every such curve was filed as active; the % refers to the signal ratio)
Procedure, shortened: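 Phospho-H2AX Ser139 measured by HTRF (ex 320 nm; em 665 and 620 nm) after 24 hr antibody incubation. Compounds, 15 concentrations, 0.76% DMSO, were applied to CHO-K1 cells for 3hr at 37C before lysis.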

[4] = qHTS assay to identify small molecule agonists of the hypoxia (HIF-1) signaling pathway (AID 1224846; active means well fitted activation curve with a large enough effect in the signal ratio in the repeat runs, not every such curve was filed as active; the % refers to the signal ratio)
Procedure, shortened: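 A low-serum medium (0.5% dialyzed FBS) holding 2,000 HRE-bla ME-180 cells per well is preincubated for 5 hrs, dosed with compounds by pintool, and kept a further 17 hrs at 37C, 5% CO2 before CCF4-AM FRET detection of beta-lactamase.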

[5] = qHTS assay to identify small molecule agonists of H2AX - cell viability counter screen (AID 1224847); further: nearly all actives have a fitted effect of over 30% in size; further: potency means the concentration at half of the fitted maximal effect; on activity change, negative = cytotoxicity: top concentration of the series differs between compounds
Procedure, shortened: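 Viability of CHO-K1 (wild type) cells after 3 hr compound exposure was measured by CellTiter-Glo luminescence.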

[6] = qHTS assay to identify small molecule antagonists of the estrogen related receptor (ERR) signaling pathway from Tox21 library (AID 1224848; active means well fitted curve in the direction sought with a large enough effect in the repeat runs; an effect the other way counts as inactive or inconclusive; further: nearly all actives have a fitted effect of over 50% in size; further: potency means the concentration at half of the fitted maximal effect)
Procedure, shortened: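 Antagonist-mode screen of the Tox21 10K library in an NTP-provided ERR reporter cell line; 18 h compound exposure at 37 C, luminescence measured with ONE-Glo.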

[7] = qHTS RealTime-Glo MT Cell Viability Assay in HepG2 cells - 24 hour (AID 1224867; active means well fitted curve in the direction sought with a large enough effect in the repeat runs; an effect the other way counts as inactive or inconclusive; further: nearly all actives have a fitted effect of over 50% in size)
Procedure, shortened: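 HepG2 suspension premixed with RealTime-Glo reagents is plated at 600 cells per well and left 5 h at 37 C/5% CO2. Compounds in DMSO then go in, and bioluminescence reflecting viable cell number is recorded over 40 h.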

[8] = A CellTox Green Cytotoxicity Assay to monitor cytotoxicity in HEK293 cells - 0 hour (AID 1224869; active means well fitted curve in the direction sought with a large enough effect in the repeat runs; an effect the other way counts as inactive or inconclusive; further: nearly all actives have a fitted effect of over 50% in size)
Procedure, shortened: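 Fluorescence intensity, read at 0, 8, 16, 24, 32 and 40 h of compound treatment, reflected dye binding to DNA of dead HEK293 cells; compounds (23 nL, DMSO) were added 5 h after plating cells with reagent.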

[9] = qHTS RealTime-Glo MT Cell Viability Assay in HEK293 cells - 32 hour (AID 1224868; active means well fitted curve in the direction sought with a large enough effect in the repeat runs; an effect the other way counts as inactive or inconclusive)
Procedure, shortened: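 Reads taken at 0, 8, 16, 24, 32 and 40 h from the same wells. HEK293 cells (600/well) carried RealTime-Glo reagents from seeding, with compound added after a 5 h settle at 37 C.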

Thyrotropin receptor (Homo sapiens), sequence (P16473 whole entry, looked up): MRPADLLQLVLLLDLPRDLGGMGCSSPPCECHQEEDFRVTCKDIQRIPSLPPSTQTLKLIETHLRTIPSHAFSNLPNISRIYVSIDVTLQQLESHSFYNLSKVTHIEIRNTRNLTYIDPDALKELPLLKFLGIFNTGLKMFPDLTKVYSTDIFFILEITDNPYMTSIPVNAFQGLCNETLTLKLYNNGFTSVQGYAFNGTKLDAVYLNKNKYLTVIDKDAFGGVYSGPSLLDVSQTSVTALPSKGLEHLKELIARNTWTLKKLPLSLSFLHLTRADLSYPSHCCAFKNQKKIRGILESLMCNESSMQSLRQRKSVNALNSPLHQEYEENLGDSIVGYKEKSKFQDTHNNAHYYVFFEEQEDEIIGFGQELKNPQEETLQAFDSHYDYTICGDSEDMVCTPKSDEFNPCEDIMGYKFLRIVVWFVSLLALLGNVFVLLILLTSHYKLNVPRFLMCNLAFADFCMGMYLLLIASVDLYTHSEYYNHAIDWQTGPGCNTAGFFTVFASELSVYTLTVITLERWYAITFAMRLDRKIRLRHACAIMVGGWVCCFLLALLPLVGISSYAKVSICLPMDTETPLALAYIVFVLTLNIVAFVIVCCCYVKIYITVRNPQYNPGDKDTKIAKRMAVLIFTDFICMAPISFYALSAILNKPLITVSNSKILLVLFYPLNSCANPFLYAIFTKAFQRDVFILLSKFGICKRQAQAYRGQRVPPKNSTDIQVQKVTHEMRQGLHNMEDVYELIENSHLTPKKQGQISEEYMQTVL

For FC(F)(F)c1ccccc1, the Potency [1] was “inactive”, the Potency [2] was “inactive” and the Potency [3] was “inactive”. For the same molecule, the outcome [4] was “inactive”, the Potency [5] was “inactive” and the Potency [6] was “inactive”. For the same molecule, the Potency [7] was “inactive” and the Potency [8] was “inactive”.
In the case of CCCCNc1cc(C(=O)O)cc(S(N)(=O)=O)c1Oc1ccccc1, the Potency [1] is reported as “inactive”, the Potency [2] is reported as “inactive” and the Potency [3] is reported as “inactive”. The outcome [4] was “inactive”, the Potency [5] was “inactive” and the Potency [9] was “inactive”.
With Oc1ccccc1F the Potency [1] was “inactive”, the Potency [2] was “inactive” and the Potency [3] was “inactive”. For the same molecule, the outcome [4] was “inactive”, the Potency [5] was “inactive” and the Potency [7] was “inactive”. For the same molecule, the Potency [9] was “inactive” and the Potency [8] was “inactive”.
For CC(C)c1ccccc1, the Potency [1] was “inactive”, the Potency [2] was “inactive” and the Potency [3] was “inactive”. For the same molecule, the outcome [4] was “inactive”, the Potency [5] was “inactive” and the Potency [7] was “inactive”. The Potency [9] was “inactive” and the Potency [8] was “inactive”.
In the case of CCC1(C)NC(=O)NC1=O (stereo not drawn), the Potency [1] is reported as “inactive”, the Potency [2] is reported as “inactive” and the Potency [3] is reported as “inactive”. The outcome [4] was “inactive”, the Potency [5] was “inactive” and the Potency [7] was “inactive”. The Potency [9] was “inactive”.
With Cc1ccsc1C(=CCCN1CCC[C@@H](C(=O)O)C1)c1sccc1C the Potency [1] was “inactive”, the Potency [2] was “inactive” and the Potency [3] was “inactive”. The outcome [4] was “inactive”, the Potency [5] was “inactive” and the Potency [9] was “inactive”. For the same molecule, the Potency [8] was “inactive”.
In the case of CN1CCN(c2c(F)cc3c(=O)c(C(=O)O)cn(CCF)c3c2F)CC1, the Potency [1] is reported as “inactive”, the Potency [2] is reported as “inactive” and the Potency [3] is reported as “inactive”. The outcome [4] was “inactive”, the Potency [5] was “inactive” and the Potency [7] was “inactive”. For the same molecule, the Potency [9] was “inactive” and the Potency [8] was “inactive”.
In the case of Cc1c(C(=O)NCCO)[n+](=O)c2ccccc2n1[O-], the Potency [1] is reported as “inactive”, the Potency [2] is reported as “inactive” and the Potency [3] is reported as “inactive”. For the same molecule, the outcome [4] was “inactive”, the Potency [5] was “inactive” and the Potency [9] was “inactive”. The Potency [8] was “inactive”.
With C/C(=N\O)[C@@H](C)NCC(C)(C)CN[C@H](C)/C(C)=N/O the Potency [1] was “inactive”, the Potency [2] was “inactive” and the Potency [3] was “inactive”. For the same molecule, the outcome [4] was “inactive”, the Potency [5] was “inactive” and the Potency [7] was “inactive”. The Potency [8] was “inactive”.
For Cc1c(N)cccc1N, the Potency [1] was “inactive”, the Potency [2] was “inactive” and the Potency [3] was “inactive”. For the same molecule, the outcome [4] was “inactive”, the Potency [5] was “inactive” and the Potency [7] was “inactive”. The Potency [9] was “inactive” and the Potency [8] was “inactive”.
In the case of Cc1ncc(CO)c(CN)c1O, the Potency [1] is reported as “inactive”, the Potency [2] is reported as “inactive” and the Potency [3] is reported as “inactive”. The outcome [4] was “inactive”, the Potency [5] was “inactive” and the Potency [6] was “inactive”. For the same molecule, the Potency [7] was “inactive” and the Potency [8] was “inactive”.
For NCCC(O)(P(=O)(O)O)P(=O)(O)O, the Potency [1] was “inactive”, the Potency [2] was “inactive” and the Potency [3] was “inactive”. For the same molecule, the outcome [4] was “inactive”, the Potency [5] was “inactive” and the Potency [6] was “inactive”. For the same molecule, the Potency [9] was “inactive” and the Potency [8] was “inactive”.
In the case of CCCCCCC, the Potency [1] is reported as “inactive”, the Potency [2] is reported as “inactive” and the Potency [3] is reported as “inactive”. For the same molecule, the outcome [4] was “inactive”, the Potency [5] was “inactive” and the Potency [7] was “inactive”. For the same molecule, the Potency [9] was “inactive” and the Potency [8] was “inactive”.
In the case of CCOC(=O)[C@H](CCc1ccccc1)N[C@@H](C)C(=O)N1Cc2cc(OC)c(OC)cc2C[C@H]1C(=O)O, the Potency [1] is reported as “inactive”, the Potency [2] is reported as “inactive” and the Potency [3] is reported as “inactive”. The outcome [4] was “inactive”, the Potency [5] was “inactive” and the Potency [7] was “inactive”.
With CC(C)C(=O)OCC(C)(C)C(O)C(C)C (stereo not drawn) the Potency [1] was “inactive”, the Potency [2] was “inactive” and the Potency [3] was “inactive”. For the same molecule, the outcome [4] was “inactive”, the Potency [5] was “inactive” and the Potency [7] was “inactive”. For the same molecule, the Potency [9] was “inactive” and the Potency [8] was “inactive”.
With C[C@@H]1CN(c2c(F)c(F)c3c(=O)c(C(=O)O)cn(C4CC4)c3c2F)C[C@H](C)N1 the activation [1] was -4.01% [at 19 µM], the activity change, negative = cytotoxicity [2] was 2.14% [at 15.8 µM] and the activation (H2AX phosphorylation) [3] was -0.115% [at 31.6 µM]. For the same molecule, the activation [4] was 0.101% [at 15.8 µM], the activity change, negative = cytotoxicity [5] was 5.9% [at 31.6 µM] and the activity, negative = inhibition [6] was 2.94% [at 19 µM]. For the same molecule, the activity change, negative = cytotoxic [9] was 11.6% [at 15.8 µM] and the cytotoxicity [8] was 5.43% [at 15.8 µM].
In the case of Cc1cc(NS(=O)(=O)c2ccc(N)cc2)nc(C)n1, the Potency [1] is reported as “inactive”, the Potency [2] is reported as “inactive” and the Potency [3] is reported as “inactive”. For the same molecule, the outcome [4] was “inactive”, the Potency [5] was “inactive” and the Potency [7] was “inactive”. For the same molecule, the Potency [9] was “inactive” and the Potency [8] was “inactive”.
In the case of CCCC1CCC(=O)O1 (stereo not drawn), the Potency [1] is reported as “inactive”, the Potency [2] is reported as “inactive” and the Potency [3] is reported as “inactive”. The outcome [4] was “inactive”, the Potency [5] was “inactive” and the Potency [9] was “inactive”. The Potency [8] was “inactive”.
COC(=O)c1ccc2cc(C(=O)OC)ccc2c1 showed an activation [1] of 2.3% [at 19 µM], an activity change, negative = cytotoxicity [2] of 1.66% [at 15.8 µM] and an activation (H2AX phosphorylation) [3] of 0.148% [at 31.6 µM]. For the same molecule, the activation [4] was -0.33% [at 15.8 µM], the activity change, negative = cytotoxicity [5] was 2.5% [at 31.6 µM] and the activity, negative = inhibition [6] was 23.9% [at 19 µM]. The cytotoxicity [8] was 2.02% [at 15.8 µM].
In the case of CCCCC(=O)O[C@]1(C(=O)CO)[C@H](C)C[C@H]2[C@@H]3CCC4=CC(=O)C=C[C@]4(C)[C@@]3(F)[C@@H](O)C[C@@]21C, the Potency [1] is reported as “inactive”, the Potency [2] is reported as “inactive” and the Potency [3] is reported as “inactive”. For the same molecule, the outcome [4] was “inactive”, the Potency [5] was “inactive” and the Potency [6] was “inactive”. The Potency [7] was “inactive”, the Potency [9] was “inactive” and the Potency [8] was “inactive”.
In the case of Cc1ccc([N+](=O)[O-])c(N)c1, the Potency [1] is reported as “inactive”, the Potency [2] is reported as “inactive” and the Potency [3] is reported as “inactive”. For the same molecule, the outcome [4] was “inactive”, the Potency [5] was “inactive” and the Potency [6] was “inactive”. For the same molecule, the Potency [9] was “inactive” and the Potency [8] was “inactive”.
For CC(=O)OC1C2(C)CCC(C2)C1(C)C (stereo not drawn), the Potency [1] was “inactive”, the Potency [2] was “inactive” and the Potency [3] was “inactive”. For the same molecule, the outcome [4] was “inactive”, the Potency [5] was “inactive” and the Potency [6] was “inactive”. For the same molecule, the Potency [9] was “inactive” and the Potency [8] was “inactive”.
In the case of CCOc1ccccc1N, the Potency [1] is reported as “inactive”, the Potency [2] is reported as “inactive” and the Potency [3] is reported as “inactive”. For the same molecule, the outcome [4] was “inactive”, the Potency [5] was 44.7 µM (active) and the Potency [6] was 12.1 µM (active). The Potency [7] was “inactive” and the Potency [8] was “inactive”.
With CC(=O)Nc1ccc(C)c(Cl)c1 the Potency [1] was “inactive”, the Potency [2] was “inactive” and the Potency [3] was “inactive”. The outcome [4] was “inactive”, the Potency [5] was “inactive” and the Potency [7] was “inactive”. For the same molecule, the Potency [9] was “inactive” and the Potency [8] was “inactive”.
With NC(=O)NS(=O)(=O)c1ccc(Cl)cc1 the Potency [1] was “inactive”, the Potency [2] was “inactive” and the Potency [3] was “inactive”. For the same molecule, the outcome [4] was “inactive”, the Potency [5] was “inactive” and the Potency [7] was “inactive”. For the same molecule, the Potency [9] was “inactive” and the Potency [8] was “inactive”.
For CCCCCCCCCC/C=C/C#N, the Potency [1] was “inactive”, the Potency [2] was “inactive” and the Potency [3] was “inactive”. For the same molecule, the outcome [4] was “inactive”, the Potency [5] was “inactive” and the Potency [6] was “inactive”. For the same molecule, the Potency [7] was “inactive” and the Potency [8] was “inactive”.
In the case of CCN(CC)CC1CCCCN1CC(=O)N1c2ccccc2C(=O)Nc2cccnc21 (stereo not drawn), the Potency [1] is reported as “inactive”, the Potency [2] is reported as “inactive” and the Potency [3] is reported as “inactive”. For the same molecule, the outcome [4] was “inactive”, the Potency [5] was “inactive” and the Potency [6] was “inactive”. For the same molecule, the Potency [7] was “inactive”, the Potency [9] was “inactive” and the Potency [8] was “inactive”.
